# Values joined by “and” are separate entries in the source; they are usually repeats but may differ in a detail not shown here. Identical values can stand only once. In all, about 16,000 compounds went through this assay and about 5,800 (36%) were called active. Not shown: some 23% with an inconclusive outcome. The list shows a part of the results. Values without a mark were called inactive. The call rests on the fitted dose curve; in most records, active means well fitted curve in the direction sought with a large enough effect; inconclusive means small, poorly fitted or top-dose-only effect, or effect the other way; inactive means no such curve, though single readings can be large or run the other way.
# Target: Cytochrome P450 2C19 (Homo sapiens) (UniProt P33261)
# Assay: Cytochrome panel assay with activity outcomes
# Conditions: recombinant CYP, pro-luciferin dealkylation, luminescence, p450-cyp2c19; series mostly up to 57.1 µM; activity, negative = inhibition: at the top concentration
# On the % scale 0 is the no-effect control and ±100 the full control effect.
# Chain of Cytochrome P450 2C19 (Homo sapiens) (P33261 whole entry, looked up): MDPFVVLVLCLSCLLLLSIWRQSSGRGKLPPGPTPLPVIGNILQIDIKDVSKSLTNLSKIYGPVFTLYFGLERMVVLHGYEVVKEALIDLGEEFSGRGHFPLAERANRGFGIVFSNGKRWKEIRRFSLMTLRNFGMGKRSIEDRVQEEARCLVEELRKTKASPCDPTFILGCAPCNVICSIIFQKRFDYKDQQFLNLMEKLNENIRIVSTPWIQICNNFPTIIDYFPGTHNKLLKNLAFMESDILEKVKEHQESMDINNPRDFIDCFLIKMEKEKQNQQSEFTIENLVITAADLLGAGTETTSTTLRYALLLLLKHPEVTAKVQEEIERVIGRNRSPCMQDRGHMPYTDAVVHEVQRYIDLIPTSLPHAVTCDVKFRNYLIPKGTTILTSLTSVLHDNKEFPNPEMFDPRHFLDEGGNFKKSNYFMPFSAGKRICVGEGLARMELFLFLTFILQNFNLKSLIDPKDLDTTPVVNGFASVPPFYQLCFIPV
SMILES,AC50,"activity, negative = inhibition"
CC1CCCN(C(=O)c2sc3cc([N+](=O)[O-])ccc3c2Cl)C1 (stereo not drawn),3.98 µM (active),
COc1ncc2nc(-c3ccc(F)cc3)c(=O)n(Cc3ccc(F)cc3)c2n1,,1.23%
O=C(N/N=C\c1cn(-c2ccccc2)nc1-c1ccccc1)c1ccc(Br)o1,2 µM (active),
COc1ccc(S(=O)(=O)N(CC(=O)N2CCCC2)Cc2ccccc2)cc1,5.62 µM (active),
Cc1cc(C)c2c(-n3cccc3)nn(CC#N)c2n1,11.2 µM (active),
CCOc1ccc2nc(SCc3ccccc3C#N)sc2c1,1.26 µM (active),
CN(Cc1ccco1)c1ncnc2ccc(-c3ccccc3C#N)cc12,1.26 µM (active),
CCCCn1nc2cc(C(=O)NCCCCc3ccccc3)ccc2c1OCC,22.4 µM (active),
COc1ccc(NC(=O)N2CC[C@@]3(CCCN(C(=O)c4cnccn4)C3)C2)cc1,,17.4%
Cn1c(SCC(=O)N2CCN(S(=O)(=O)c3ccccc3)CC2)nc2ccccc21,15.8 µM (active),
CC(C)Nc1nc(Oc2ccc(Cl)cc2)cc(C(F)(F)F)n1,10 µM (active),
O=C(O)Cc1ccc(O)c(O)c1,inactive,
CCOC(=O)c1cnn(-c2ccc(C(C)C)cc2)c1NC(=O)C1CCC1,10 µM (active),
O=C1c2ccccc2C(=O)N1CCCCN(C(=O)c1cccc([N+](=O)[O-])c1)c1ccc(Cl)cc1,3.16 µM (active),
COc1cccc(CNc2ccc(F)c(Cl)c2)c1O,3.16 µM (active),
O=C(O)CNC(=O)[C@@H](CS)Cc1ccccc1,,55.1% [at 25.6 µM]
CCCCOc1ccccc1N,14.1 µM (active),
C[C@@H](C(=O)Nc1ccc2ccccc2c1)[C@@H]1C[C@@]1(C)[C@@H](NS(=O)(=O)c1ccc2ccccc2c1)c1ccccc1,,15.5%
Cc1cc(=O)c2cc(Cl)ccc2[nH]1,,-7.25%
CCCCCc1nnc(NC(=O)C(=O)OCC)s1,,-25.8%
O=C(NCCCN1CCOCC1)c1cc2c(s1)CSC2,,-22.2%
c1ccc(-c2nnc(SCc3nc4ccccc4[nH]3)n2Cc2ccco2)cc1,2.51 µM (active),
COc1cc(-c2nnc(SCC3(c4ccccc4)OCCO3)o2)cc(OC)c1OC,1.12 µM (active),
C[C@H](O/N=C1/[C@H]2O[C@@H]2[C@@H](O)[C@H]2[C@H]1CCn1c(=O)n(-c3ccccc3)c(=O)n12)c1cn([C@H]2COC[C@H]2O)nn1,,42.5% [at 11.4 µM]

SMILES,AC50,"activity, negative = inhibition"
C/C(C[n+]1ccccc1)=N\N=C(N)N,,40.3% [at 11.4 µM]
CCC(=O)Nc1nnc(C(C)(C)C)s1,,-3.89%
Cc1cccc(NCCNc2cccc(C)c2)c1,2.82 µM (active),
O=C(Nc1cccc(F)c1)N1CCC2(CC1)CCN(C(=O)c1cnccn1)CC2,,5.51%
Cc1cccc(N2CCN(CC(=O)Nc3ccc(-n4cnnn4)cc3)CC2)c1C,,-15%
CC(C)OC(=O)CC12CN(C)CC(CC(=O)OC(C)C)(CN(C)C1)C2=O,,-21.7%
CCn1c(SCC(=O)Nc2nc3ccc(C)cc3s2)nc2c(c1=O)SC(C)C2 (stereo not drawn),2.82 µM (active),
CN1CCN(c2ncc3nc(-c4cccs4)c(=O)n(-c4ccccc4)c3n2)CC1,,22.2%
C[C@@H]1C[C@H](OC(=O)[C@@H](O)c2ccccc2)CC(C)(C)N1C,,37.5% [at 25.6 µM]
CCOC(=O)C1=C(CN2c3ccccc3CC2C)NC(=O)NC1c1ccccc1 (stereo not drawn),7.08 µM (active),
CCOC(=O)Cc1csc(NC(=O)c2ccc(S(=O)(=O)N3CCCCC3)cc2)n1,14.1 µM (active),
CCN1CCN(C(=S)c2ccc(Br)cc2)CC1,7.94 µM (active),
CCOc1ccc(-n2c(SCC(=O)Nc3ccc(OC)cc3)nc3c(c2=O)SCC3)cc1,7.08 µM (active),
CCOC(=O)c1nn(-c2ccccc2)c(-c2ccccc2)c1C(=O)c1ccccc1,10 µM (active),
[N-]=[N+]=NC[C@@H]1O[C@@H](n2cnc3c(N)ncnc32)[C@@H]2O[C@@H]21,,18.5% [at 11.4 µM]
FC(F)(F)c1ccccc1-c1ccc2ncnc(NC3CCNCC3)c2c1,3.98 µM (active),
Cc1cc(C)c(NC(=O)C[C@H](CC(=O)O)c2cccc3ccccc23)c(C(=O)N2CCC3(CCCC3)CC2)c1,inactive,
N#Cc1c(-c2ccc3c(c2)OCO3)ccn2nc(-c3cccc(C(F)(F)F)c3)nc12,2.51 µM (active),
CN(C)Cc1cc(C(C)(C)C)ccc1-c1ccc(C(C)(C)C)cc1CN(C)C,,39.4% [at 11.4 µM]
COc1cc(NCCC(=O)O)c2ncccc2c1,,-14.2% [at 11.4 µM]
C[N+]1(CCCC[N+]2(C)CCCCCCC2)CCCCCCC1,,34.1% [at 11.4 µM]
CCCn1nnc(NC(=O)c2ccc(-c3cccc(Cl)c3)o2)n1,20 µM (active),
C[C@@H](CN1CCC(Cc2ccccc2)CC1)[C@@H](O)c1ccc(O)cc1,,18.2%
COC(=O)[C@]1(C)CCC(c2ccc(C)cc2)=C(CC(=O)O)C1,,11.9% [at 11.4 µM]

SMILES,AC50,"activity, negative = inhibition"
CCOc1ccc2[nH]c(=O)c(CN(CCc3ccccc3)C(=O)N3CCOCC3)cc2c1,11.2 µM (active),
O=C1c2ccccc2NC(c2ccc3c(c2)OCO3)N1O (stereo not drawn),10 µM (active),
COC(=O)c1c(NC(=O)CC2Nc3ccccc3NC2=O)sc(C)c1C (stereo not drawn),11.2 µM (active),
CC[C@H](CN(C)C)C(=O)c1ccco1,,8.39% [at 11.4 µM]
CCc1ccccc1NC(=O)c1ccc(-n2c(C)ccc2C)cc1,15.8 µM (active),
c1ccc(SC(Sc2ccccc2)c2ccc3c(c2)OCO3)cc1,0.0316 µM (active),
O=C(O)[C@@H]1[C@@H](C(=O)Nc2ccccc2)[C@@H]2C=C[C@@H]1O2,,-3.64% [at 11.4 µM]
CS[C@]12C(=O)C[C@]3(C)[C@@H](CC[C@@]3(O)C(=O)CO)[C@@H]1CCC1=CC(=O)CC[C@]12C,3.16 µM (active),
COc1ccccc1-c1cc(-n2ccnc2)ncn1,2 µM (active),
CN(C)Cc1ccccc1-c1nccc(N(C)C)n1,,3.03%
O=C(Oc1ccccc1)N1CCC2(CCCN(c3cccc(-c4ccccc4)c3)C2)CC1,,-3.32%
CCN(CCO)C[C@H]1CCC[C@H]2CCCC[C@@H]21,,12.1% [at 11.4 µM]
Cc1nc(SCC(=O)NCCc2ccccc2)c2oc3ccccc3c2n1,0.178 µM (active),
COCC(=O)N1CCC2(CCN(Cc3ccccc3OC)CC2)CC1,,15.4%
CO[C@@H]1COC(=O)CCC[C@@H](C)[C@H](OC)COC(=O)CCC[C@H]1C,,5.51% [at 11.4 µM]
O=C(Oc1ccccc1)N1CCC2(CCCN(c3ccccc3)C2)CC1,15.8 µM (active),
COC(=O)[C@@H]1C[C@H]1[C@@H](NC(=O)Oc1ccc(F)cc1)c1ccccc1,10 µM (active),
Cc1ccc(NC(=O)C(C)N2C(=O)C3C4CC(C(Br)C4Br)C3C2=O)cc1 (stereo not drawn),12.6 µM (active),
Cc1ccc(N=CC2=C(O)CC(c3ccco3)CC2=O)cc1 (stereo not drawn),7.94 µM (active),
O=S(=O)(c1ccc(Br)cc1)N1CCN(S(=O)(=O)c2ccc(Br)cc2)CC1,,-4.78% [at 11.4 µM]
O=C(c1cnccn1)N1CCC2(CCN(Cc3nccs3)CC2)CC1,inactive,
Cc1cccc(C)c1OC[C@@H](N)C(C)C,,-15.9%
Cc1nn(CC(O)COc2ccc3c(c2)CCC3)c(C)c1Br (stereo not drawn),2 µM (active),
CCN(CC(=O)Nc1ccc([N+](=O)[O-])cc1OC)c1ccccc1,5.62 µM (active),

SMILES,AC50,"activity, negative = inhibition"
O=c1c2ccccc2c(-c2ccccc2)nn1Cc1ccc(Cl)cc1,1.12 µM (active),
COc1ccc(C2C(C(=O)c3ccco3)=C(O)C(=O)N2Cc2cccnc2)cc1OC (stereo not drawn),,-13.2%
CCCn1c(N)[n+](CC(=O)c2ccco2)c2ccccc21,,-19%
COc1ccccc1-c1cc(Nc2ccn[nH]2)ncn1,6.31 µM (active),
Cc1ccc(S(=O)(=O)N[C@H]2COC(=O)CC=C[C@@H](C)[C@H]3C=C[C@H](O)[C@@H](COC(=O)CC=C[C@H]2C)O3)cc1,,14.2% [at 11.4 µM] and 5.29% [at 11.4 µM]
C[C@@H](c1ccccc1)N1C(=O)[C@H]2[C@H]3[C@H](O)[C@H](O)C/C(=N/OC[C@@H](O)COCc4ccco4)[C@H]3CC[C@@H]2C1=O,,-25% [at 11.4 µM]
OC[C@H](S)CS,,-35.3% [at 11.4 µM]
N#Cc1c(-c2cccs2)nc(SCC(=O)c2cccs2)[nH]c1=O,15.8 µM (active),
Cc1noc(C)c1C(=O)N1CCC[C@@]2(CCN(Cc3nccs3)C2)C1,,12.4%
C[N+](C)(C)c1cc2c(nn1)Nc1ccccc1S2,,-41.4% [at 11.4 µM]
CCOC(=O)CSc1nnc(CSc2nc3sc4c(c3c(=O)[nH]2)CCCC4)n1-c1ccccc1,2.51 µM (active),
CC(C)(C)NC[C@@H](O)c1ccc(O)c(CO)n1,,27.5% [at 11.4 µM]
C/C(=N/O)[C@@H]1C[C@H](CC(=O)O)C1(C)C,,23% [at 11.4 µM]
Cc1cc(C)c(S(=O)(=O)N2CCCCC2)c(C)c1N(C)S(=O)(=O)c1ccccc1,2.51 µM (active),
CCn1c(SCc2nc3ccccc3[nH]2)nnc1-c1ccc(OC)cc1,2.51 µM (active),
Cn1c(=O)[nH]c2ncn(C)c2c1=O,,-8.51%
CSc1nc(C)cc(SC(C(C)=O)C(=O)Nc2ccccc2)n1 (stereo not drawn),,-50.3%
COc1cccc(NC(=O)CSc2nc3ccccc3cc2Cc2ccccc2)c1,0.251 µM (active),
CCc1cc2c(nc1CC)CCN(CC/C(C)=N/O[C@@H](C)c1cc(-c3c(C)cc(C)cc3C)no1)C2,,-42.9% [at 11.4 µM]
O=C(C1CCCN(S(=O)(=O)c2cccc3nsnc23)C1)N1CC=C(c2ccccc2)CC1 (stereo not drawn),2.51 µM (active),
COc1ccccc1NC(=O)COC(=O)c1ccc(S(=O)(=O)NCc2ccco2)cc1,5.01 µM (active),

# — PubChem BioAssay AID1851 (National Center for Advancing Translational Sciences (NCATS), 2009)
